# Screening data (PubChem)
# GPR151 activ – human GPR151 activation; actives 1% (n = 650,000); activation, % at 11.2 µM; PathHunter beta-arrestin GPR151 cells, luminescence; Q8TDV0; AID 1508602; in the data active = activation above about 4.9%;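 note: 0% = median of compound wells and 100% = cells with positive control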
# TEAD-YAP block – TEAD-YAP interaction inhibition | HEK-TIYL cells, TEAD-Gal4/YAP UAS-luciferase luminescence | inhibition, % at 9.12 µM | actives 1.4% (n = 640,000) | AID 1259422; in the data active = inhibition above about 32%;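 note: 0% = median of test compound wells and 100% = reference inhibitor wells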
# MITF inh – human MITF inhibition, primary screen; O75030; AlphaScreen MITF homodimerization, bead proximity signal; inhibition, % at 2.6 µM; actives 0.91% (n = 650,000); AID 1259374; in the data active = inhibition above about 50%;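 note: 0% = vehicle wells with protein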
# FBW7 act – activators of human E3 ligase FBW7; AlphaScreen FBW7–phospho-cyclin E peptide binding, activator screen; normalized activity (activation), % at 26.1 µM; actives 0.13% (n = 650,000); in the data active = normalized activity above about 1.9%;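 note: purified mutant Fbw7 with reduced substrate affinity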
# Target sequence (Q969H0 whole entry, looked up): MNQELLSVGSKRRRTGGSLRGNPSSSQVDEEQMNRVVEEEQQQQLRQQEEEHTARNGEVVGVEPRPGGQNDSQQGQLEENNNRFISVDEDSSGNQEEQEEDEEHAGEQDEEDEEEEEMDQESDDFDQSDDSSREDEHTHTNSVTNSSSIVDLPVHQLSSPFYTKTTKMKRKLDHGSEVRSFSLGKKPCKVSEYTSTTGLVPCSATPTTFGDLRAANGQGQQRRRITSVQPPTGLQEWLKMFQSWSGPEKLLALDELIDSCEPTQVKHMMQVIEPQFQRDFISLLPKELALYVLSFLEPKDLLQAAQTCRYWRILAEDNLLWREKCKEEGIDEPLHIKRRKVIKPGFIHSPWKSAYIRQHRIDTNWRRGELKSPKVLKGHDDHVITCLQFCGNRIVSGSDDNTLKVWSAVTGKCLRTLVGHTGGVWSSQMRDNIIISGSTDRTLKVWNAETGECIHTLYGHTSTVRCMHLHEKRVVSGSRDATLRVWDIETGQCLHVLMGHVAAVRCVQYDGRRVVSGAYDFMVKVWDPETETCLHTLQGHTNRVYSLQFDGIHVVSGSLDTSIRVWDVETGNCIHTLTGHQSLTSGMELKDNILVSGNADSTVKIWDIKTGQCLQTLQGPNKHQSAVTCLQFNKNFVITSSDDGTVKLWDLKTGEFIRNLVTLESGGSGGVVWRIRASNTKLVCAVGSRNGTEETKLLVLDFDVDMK
# MITF confirm – confirmation of human MITF inhibitors. AlphaScreen MITF homodimerization, biotin/His-MITF beads. actives 16% (n = 4,700). inhibition, % at 2.6 µM. shares compounds with MITF inh. AID 1259372;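 active = inhibition above a cutoff derived from the DMSO control wells, cut at about 28% in these data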;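 note: 0% = MITF dimer wells with DMSO only; inhibitors lower the bead chemiluminescence by keeping MITF from dimerizing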
# AlphaScreen DR – optically interferes with AlphaScreen signal in dose response. AID 1259373. shares compounds with MITF inh. actives 6% (n = 480). IC50, µM. AlphaScreen optical interference counterscreen, cell-free; call rule not given here
# AS interf ctr – AlphaScreen optical interference, counter-screen; shares compounds with MITF inh; LysRS AlphaScreen counterscreen, signal interference, triplicate; inhibition, % at 2.6 µM; actives 7.6% (n = 4,700); AID 1259376;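 active = inhibition above a cutoff derived from the DMSO control wells, cut at about 30% in these data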
# Active calls of the source: *; / = no result given. A selection: hits, their analogues and other compounds. The true share with any hit is near 3.4%.
SMILES,GPR151 activ,TEAD-YAP block,MITF inh,FBW7 act,MITF confirm,AS interf ctr,others
COc1cc(Nc2nc3c(NCCO)ncnc3n2C(C)C)cc(OC)c1OC,0.7,-19.9,19.6,0.4,/,/,
COC(CNC(=O)c1cc(S(=O)(=O)N2CC(C)CC(C)C2)ccc1Sc1cccc(Cl)c1)OC (configuration not stated),-0.9,-6.7,5.5,0.2,/,/,
CC(C)(Oc1ccc(Cl)cc1)C(=O)Nc1ccccc1N1CCOCC1,0.8,-8.4,7.4,0.1,/,/,
O=C1CCCC2=C1C(c1ccc([N+](=O)[O-])o1)C1=C(CCCC1=O)O2,0.4,-7.3,66.9*,-0.4,62.2*,7.8,AlphaScreen DR=>7.09
Cc1nc(-c2ccc(NC(=O)c3sc(-c4ccccc4)nc3C)cc2)cs1,-1.3,12.4,7.7,0.9,/,/,
COc1ccc(C2=Nc3ccccc3N=C(c3cc(OC)ccc3O)C2)cc1,-1.3,-27.0,17.4,0.0,/,/,
C=CCSc1nnc2nc(-c3ccccc3)c(-c3ccccc3)nn12,2.1,16.4,10.9,0.6,/,/,
COC(=O)CSc1nnc(-c2cnccn2)n1C,0.5,-3.6,64.9*,-0.3,36.0*,10.8,AlphaScreen DR=>6.48
COc1ccccc1NC(=S)N(CCN(C)C)C(C)c1ccccn1 (configuration not stated),-0.1,0.3,65.6*,-0.3,-50.4,100.3*,
Cn1ccnc1SCCNC(=O)CN1Cc2ccccc2OC(c2ccsc2)C1 (configuration not stated),2.4,4.7,-1.4,-0.4,/,/,
CCOc1ccc(-n2nc3ccc(NC(=O)c4cccc5ccccc45)cc3n2)cc1,-1.7,-1.7,10.8,1.3,/,/,
CC(C)(Oc1ccc(Cl)cc1)C(=O)Nc1nnc(-c2ccncc2)s1,0.9,-2.6,11.9,0.0,/,/,
CCCOc1ccc(NC(=O)CC2C(=O)N(c3ccc(Cl)cc3)C(=S)N2Cc2cccnc2)cc1 (configuration not stated),0.4,-2.6,10.5,0.1,/,/,
COc1ccc(C(=O)O/N=C(\N)c2ccc(OC)c(OC)c2)c(OC)c1,0.2,-23.9,1.2,0.0,/,/,
CCOc1ncccc1C(=O)Nc1nn2cnnc2s1,-1.3,-5.2,3.8,0.3,/,/,
Cc1[nH]c(=O)[nH]c1C(=O)CCCCC(=O)O,1.0,8.3,120.8*,-0.4,113.3*,95.3*,
CC(NC(=O)C1CCNCC1)c1ccccc1 (configuration not stated),0.1,10.9,51.4*,-0.1,1.0,12.5,
O=C(NCc1cccnc1)c1cnc(N2CCOCC2)s1,-1.2,-0.7,4.8,0.2,/,/,
CNc1ccc([N+](=O)[O-])cc1-n1cc2c(c1-c1ccc(C)cc1)c(=O)n(C)c(=O)n2C,-0.7,8.8,20.6,0.6,/,/,
COc1ccc(CNC(=O)c2c(O)c3c([nH]c2=O)CCCC3)cc1,-1.5,-3.7,51.2*,0.7,7.5,15.0,
NC(=O)CSc1nc2nccnc2c(=O)n1Cc1ccccc1,0.0,1.4,0.3,0.0,/,/,
c1ccc(C2C3=C(CCCC3)SC3=C2CCCC3)cc1,0.4,7.0,69.6*,-0.2,-1.4,-7.0,
Fc1ccc(CN2CCN(Cc3ccc4c(c3)OCO4)CC2)c(F)c1,-0.6,0.4,60.9*,0.1,0.1,5.7,
COc1ccc(CNC(=O)c2ccc(OC(C)C)cc2)cc1,-0.7,-36.5,5.2,0.0,/,/,
Cc1ccc(N(CC(=O)NC2CCCC2)C(=O)CNC(=O)c2ccco2)cc1C,-0.9,-2.6,3.9,-0.1,/,/,
SMILES,GPR151 activ,TEAD-YAP block,MITF inh,FBW7 act,MITF confirm,AS interf ctr,others
Cc1cccc2cc(CN(Cc3ccccc3)S(=O)(=O)c3ccccc3)c3nnnn3c12,-0.2,7.9,21.3,0.6,/,/,
COc1ccccc1NC(=O)N1CCN(C)CC1,-0.6,7.8,51.6*,0.0,8.8,10.3,
COc1ccc(C(=O)NNc2nc3c(C)cc(C)cc3s2)c(OC)c1,-0.3,0.1,7.6,1.1,/,/,
CCCn1cc(NC(=O)c2cc(-c3ccccc3N)no2)cn1,1.2,-17.5,73.2*,0.0,-17.4,-1.0,
Cc1cc(C)n(C(=O)/C=C/c2ccc(Br)cc2)n1,0.3,-6.5,55.4*,-0.1,6.8,16.1,
Cc1cc(C)c(C)c(S(=O)(=O)N2CCN(c3cccc(C(F)(F)F)c3)CC2)c1C,1.7,-2.9,63.3*,-0.1,4.4,17.4,
CC(C)(C)C(=O)COC(=O)c1cccc(N2C(=O)c3ccccc3C2=O)c1,-0.2,0.7,52.6*,0.0,7.2,-2.4,
NC(=O)NC(=O)CC1S/C(=N/N=C2\CSC(=O)N2)NC1=O (configuration not stated),-0.6,10.0,95.6*,-0.3,72.3*,100.3*,
CCCS(=O)(=O)c1c(S(=O)(=O)CCC)c2ccc(C(C)=O)cn2c1C(=O)c1ccc(C)cc1,1.2,4.9,14.6,0.1,/,/,
S=c1[nH]nc(CN2CCSCC2)n1-c1cccc(Cl)c1,-0.2,-6.8,62.2*,-0.7,17.4,15.6,
CCN1CCN(CC(=O)NCc2ccccc2OC)CC1,-0.6,-6.3,99.1*,0.0,2.8,12.8,
CN1CCN(C(=O)c2ccc(-c3nc(NCc4ccccc4)c4ncn(C5CCCCC5)c4n3)cc2)CC1,-0.8,0.8,-11.9,0.2,/,/,
COc1cccc2cc(C(=O)OCC(=O)Nc3ccc4c(c3)OCO4)c(=O)oc12,1.3,3.4,-4.3,-0.1,/,/,
COc1cccc(CN2CCN(C3CCCCCC3)CC2)c1OC,-0.9,6.7,71.0*,-0.4,-4.9,11.1,
CC1=NN(c2ccc3cccc(O)c3n2)C(=O)C1,2.0,6.5,90.3*,-0.1,115.0*,100.6*,
COc1cc(CN2CCN(C(=O)CC(C)C)CC2)cc(OC)c1OC,0.7,4.0,69.6*,-0.2,5.6,1.9,
CCOC(=O)c1ccc(NC(=O)COc2ccc3ccccc3c2)cc1,0.7,11.6,11.1,0.0,/,/,
CCN1CCN(CCOc2cccc(C(C)=O)c2)CC1,1.5,12.8,66.2*,-0.6,7.7,8.3,
O=C(O)CC1S/C(=N/N=C2\CSC(=O)N2)NC1=O (configuration not stated),0.1,9.1,92.0*,-0.5,83.8*,100.3*,
COc1ccccc1NC(=O)c1c(OC)cccc1OC,-1.0,14.7,-8.2,-0.1,/,/,
CC(C)(C)Nc1nc(Nc2ccc(OC(F)(F)F)cc2)nc(OCC(F)(F)F)n1,1.8,-7.6,-14.3,0.5,/,/,
